Results from paper PMC4336329 (PLoS ONE, 2015).
Screen size: about 310,000 compounds; about 14,000 (4.5%) showed an effect of 50% or more. The effect is printed as a negative number. Shown is part of a subset that was picked to be rich in strong results.

target: human ether-à-go-go-related gene (hERG) potassium channel (human, UniProt Q12809); test: primary screen, population patch clamp on CHO cells stably expressing hERG; higher = less effect of the substance
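Also: peak tail current of the secondary pulse compared with the same well before compound.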

Sequence of human ether-à-go-go-related gene (hERG) potassium channel (Q12809 whole entry, looked up): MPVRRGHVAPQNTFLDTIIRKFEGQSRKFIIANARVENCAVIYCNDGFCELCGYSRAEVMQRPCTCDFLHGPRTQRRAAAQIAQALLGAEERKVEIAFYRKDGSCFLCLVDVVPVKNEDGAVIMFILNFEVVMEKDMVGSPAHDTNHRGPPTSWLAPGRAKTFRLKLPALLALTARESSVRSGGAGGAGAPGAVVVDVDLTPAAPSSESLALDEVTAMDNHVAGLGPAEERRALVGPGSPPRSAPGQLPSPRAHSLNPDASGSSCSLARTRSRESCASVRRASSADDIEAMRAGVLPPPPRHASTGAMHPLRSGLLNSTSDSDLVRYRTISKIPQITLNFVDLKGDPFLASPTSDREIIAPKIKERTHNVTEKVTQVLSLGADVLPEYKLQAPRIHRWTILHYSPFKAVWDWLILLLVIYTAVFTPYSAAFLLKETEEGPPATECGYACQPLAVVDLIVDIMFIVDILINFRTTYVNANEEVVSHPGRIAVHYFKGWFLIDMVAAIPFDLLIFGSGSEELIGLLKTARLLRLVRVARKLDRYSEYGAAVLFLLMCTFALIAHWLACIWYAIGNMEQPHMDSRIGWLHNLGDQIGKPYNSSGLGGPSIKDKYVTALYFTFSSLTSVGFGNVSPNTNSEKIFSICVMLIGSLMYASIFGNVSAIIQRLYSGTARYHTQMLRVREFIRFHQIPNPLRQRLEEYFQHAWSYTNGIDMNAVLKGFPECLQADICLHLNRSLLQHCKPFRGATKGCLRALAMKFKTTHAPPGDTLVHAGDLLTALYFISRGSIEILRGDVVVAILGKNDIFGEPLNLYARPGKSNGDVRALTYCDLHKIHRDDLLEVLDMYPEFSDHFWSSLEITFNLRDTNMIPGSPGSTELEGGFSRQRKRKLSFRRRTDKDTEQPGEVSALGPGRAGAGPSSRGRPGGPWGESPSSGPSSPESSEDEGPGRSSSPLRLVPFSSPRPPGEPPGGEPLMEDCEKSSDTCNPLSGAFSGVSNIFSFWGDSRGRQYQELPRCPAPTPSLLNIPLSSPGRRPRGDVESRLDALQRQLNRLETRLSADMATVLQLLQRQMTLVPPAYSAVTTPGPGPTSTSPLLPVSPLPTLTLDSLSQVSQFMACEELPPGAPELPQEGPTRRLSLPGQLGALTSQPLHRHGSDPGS

| Structure (SMILES) | hERG current change (%, negative = inhibition) at 10uM [%] |
| --- | --- |
| C=CCN1C(=O)/C(=C\C=C2\N(C)c3ccccc3C2(C)C)SC1=S | 10.7 |
| Cc1oc(-c2ccccc2)nc1C(=O)O | 17 |
| COCCNC(=O)c1cccc(OC2CCN(Cc3ccc(C(=O)OC)cc3)CC2)c1 | -40.5 |
| C=CCn1c(SCC(=O)O)nc2sc(CC)cc2c1=O | 13.8 |
| Cc1c(S(=O)(=O)N2CCCC(C)C2)c(=O)n(C)c(=O)n1C (stereo not shown) | -2.74 |
| O=c1ccnc(NCCc2ccccc2)[nH]1 | 12.7 |
| CCN(CC)S(=O)(=O)c1ccc2c3c(cccc13)C(=O)S2 | -18.4 |
| NC(=O)C1(NC(=O)[C@@H]2CC3(CC(c4cccc(NC(=O)[C@@H]5CCC(=O)N5)c4)=NO3)CN2C(=O)c2ccccc2)CC1 (stereo partly shown) | 1.96 |
| Cc1c(C(=O)N2CCN(c3ccccn3)CC2)oc2ccccc12 | -28 |
| COc1cccc(CNCC(O)COc2ccc(C(=O)c3ccccc3)cc2)c1 (stereo not shown) | -34.7 |
| Cc1cccc(CCNC(=O)CN(C)S(=O)(=O)c2cnc[nH]2)c1 | 4.07 |
| COc1ccc(/C=C/C(=O)N2CCC(c3ccccc3)C2)cc1 (stereo not shown) | -47.4 |
| O=C(CCc1nc2ccccc2c(=O)[nH]1)Nc1cc(C(F)(F)F)ccc1N1CCOCC1 | -35.3 |
| Cc1cccc(NC(=O)COC(=O)CCCC2=NS(=O)(=O)c3ccccc3N2)c1 | 10.7 |
| CCN(CC)CCCNC(=O)c1cn(CCOC)c(=O)c2c1c1ccccc1n2C | -0.445 |
| Cc1ccc(C(=O)COC(=O)c2ccccc2NC(=O)c2ccccc2)cc1[N+](=O)[O-] | 4.55 |
| CCOC(=O)C1CCCN(C(=O)COc2ccc(N(C)S(=O)(=O)c3ccc(F)cc3)cc2)C1 (stereo not shown) | -66.5 |
| OCCC1CN(Cc2nc(-c3ccc(F)cc3)cs2)CCN1CCc1ccccc1 (stereo not shown) | -80.6 |
| CCOC(=O)N1CCN(CC(=O)Nc2cccc(Br)c2)CC1 | -18.9 |
| Cn1c(=NC(=O)CS(=O)(=O)c2ccccc2)sc2cc([N+](=O)[O-])ccc21 | -36.5 |
| COc1ccc(OC)c(-n2c(=S)[nH]c3cc(C(=O)N4CCC(C(N)=O)CC4)ccc3c2=O)c1 | -2.14 |
| COc1ccc(SC[C@H](Cc2ccccc2)N2CC[C@@H](C(C)(C)C)CCC2=O)cc1 | 9.92 |

| Structure (SMILES) | hERG current change (%, negative = inhibition) at 10uM [%] |
| --- | --- |
| COc1ccccc1C(=O)C1CCCN(C(=O)c2cccc(Cn3cccn3)c2)C1 (stereo not shown) | -13 |
| CC(=O)Cc1nsc(NC(=O)c2ccc(-c3cc(C(F)(F)F)ccc3Cl)o2)n1 | 22.7 |
| O=C(NCCN1CCOCC1)c1cc(-c2ccc(Br)cc2)on1 | -22 |
| Cc1ccc2cc3cc(C(=O)NCCN4CCOCC4)oc3nc2c1 | -14.5 |
| CCCCn1nc(C(=O)Nc2cccc(C(=O)NC3CC3)c2)c2ccccc2c1=O | -82.6 |
| CCN(CC)c1ccc(/C=N/NC(=S)NCc2ccccc2)c(O)c1 | 12 |
| CN1C(=O)c2ccccc2C(C(=O)O)C1c1cccc(F)c1 (stereo not shown) | 0.483 |
| O=C(CN1CCN(Cc2ccccc2)CC1)Nc1cccc(Cl)c1 | -60.7 |
| Cc1c(Cl)c([N+](=O)[O-])nn1CC(=O)N1CCc2ccccc2C1 | 1.08 |
| CC(C)CN(C(=O)COC(=O)c1ccc([N+](=O)[O-])o1)C1CCS(=O)(=O)C1 (stereo not shown) | -31.8 |
| COc1ccccc1C(=O)Oc1cc(N)n(S(=O)(=O)c2ccc(C)cc2)n1 | -7.77 |
| COc1ccccc1CCNC(=O)CCn1c(=O)c2cccn2c2ccc(F)cc21 | 5.9 |
| COc1ccc(S(=O)(=O)Nc2ccccc2C(N)=O)cc1OC | 10.1 |
| COc1ccccc1/C=C1\C(=O)Nc2ccccc21 | 2.99 |
| O=C(Nc1ccccc1C(F)(F)F)N1CCN(C(c2ccccc2)c2ccccc2)CC1 | 15.5 |
| O=C(Cn1nnc(-c2ccccc2Cl)n1)N/N=C/c1ccc(-c2cccc(Cl)c2)o1 | 2.26 |
| O=C(Nc1cccnc1)Nc1ccc(F)c(Cl)c1 | -36.8 |
| COc1ccccc1C(=O)C1CCCN(C(=O)c2ccccc2Cl)C1 (stereo not shown) | 10.4 |
| Cc1cc2nnc(SCC(=O)NCc3cccs3)n2c(N)n1 | -8.37 |
| COc1ccc(NC(=O)c2cccc(N3C(=O)C4C5C=CC(C5)C4C3=O)c2)cc1Cl (stereo not shown) | 2.2 |
| O=c1c2ccccc2[nH]c(=S)n1CCN1CCCCC1 | -1.11 |
| CN(Cc1ccccc1)C(=O)c1cc(S(=O)(=O)N2CCOCC2)cn1C | -7.13 |

| Structure (SMILES) | hERG current change (%, negative = inhibition) at 10uM [%] |
| --- | --- |
| COc1ccc2[nH]c(C)c(CCNCc3cccnc3)c2c1.O=C(O)C(=O)O | -3.77 |
| COc1ccc(CNCC(O)(c2ccccc2)c2ccccc2)cc1 | -64 |
| CCOC(=O)C1=C(C)N=c2s/c(=C\c3cccc(OCC(=O)O)c3)c(=O)n2C1c1ccccc1OC (stereo not shown) | 28.7 |
| O=C(Nc1ccc(S(=O)(=O)N2CCOCC2)cc1)c1ccc(Br)o1 | -64.8 |
| c1ccc(CSCc2cn3ccsc3n2)cc1 | -4.45 |
| CCN1CCc2c(sc(N)c2C#N)C1 | 5.55 |
| COc1cc(O)c(C(CC(=O)N2CCCC(C)C2)c2cc(OC)c(OC)c(OC)c2)c(OC)c1 (stereo not shown) | 2.69 |
| CCCn1nc(C(=O)NC2CC2)c2ccccc2c1=O | -19.8 |
| Cn1cc(CN2CCN(c3cnccn3)CC2)c(-c2cccc(Cl)c2)n1 | 6.29 |
| Cc1onc(-c2ccccc2Cl)c1C(=O)Nc1ccc2c(c1)OCO2 | 10.3 |
| CC(C)Cc1nnc(NC(=O)c2cc([N+](=O)[O-])ccc2N2CCOCC2)s1 | -51.4 |
| COCCCNC(=O)CSc1nc2ccccc2c(=O)n1CCCC(=O)NCC1CCCO1 (stereo not shown) | -0.988 |
| C/C(=N\NC(=O)c1ccccc1O)C1CC1 | -62.2 |
| O=C(NCCN1CCOCC1)c1cc([N+](=O)[O-])ccc1Cl | 6.5 |
| COc1ccc(CCNC(=O)C2CCC(=O)N(C3CCCCCC3)C2)cc1 (stereo not shown) | 8.9 |
| O=C(Nc1ccc2snnc2c1)N1CCCCC1 | 11.9 |
| CC(=O)Nc1ccc(OCC(O)CN2CCN(c3ccccc3Cl)CC2)cc1 (stereo not shown) | -50.2 |
| CCCCn1cnc2cc(NCc3cccc(OC)c3O)ccc21 | -51.2 |
| O=S(=O)(NCc1cccnc1)c1ccc(Cl)s1 | 6.91 |
| Cl.O=C(CN1CCOCC1)NCc1ccc(F)cc1 | 21.6 |
| CC12CCC(C(=O)Nc3nc4ccccc4s3)(OC1=O)C2(C)C (stereo not shown) | 2.26 |
| CC(C)(C)NC(=O)CSc1nc(O)cc(=O)n1-c1ccccc1F | 6.39 |

| Structure (SMILES) | hERG current change (%, negative = inhibition) at 10uM [%] |
| --- | --- |
| CCN(CC)C(=S)SCC(=O)Nc1ccc(S(N)(=O)=O)cc1 | 3.17 |
| CC1=C/C(=C(/c2ccc(O)c(C)c2)c2ccccc2S(=O)(=O)[O-])C=CC1=O.[Na+] | 3.9 |
| O=C(CN(C(=O)c1csnn1)c1ccc(F)cc1)NCc1ccc2c(c1)OCO2 | 9.12 |
| Cc1cccc(Nc2ncnc3onc(-c4ccc(F)cc4)c23)c1C | -4.56 |
| CS(=O)(=O)O.NC(=Nc1ccccc1)NC(=O)c1nc(Cl)c(N)nc1N | -50 |
| COc1ccc(CN2CCCC(C(=O)Nc3cccc(-n4cnnn4)c3)C2)c(C)c1C (stereo not shown) | -62.7 |
| CC1=CSC2=NC(C(F)(F)F)(C(F)(F)F)NC(=O)N12 | -1.5 |
| CCN(CC)CCn1c(=S)[nH]c2ccc(Br)cc2c1=O | -66.7 |
| O=c1cc(-c2ccc(O)cc2)oc2ccccc12 | 16.1 |
| COc1ccc2[nH]c3c(NCc4ccco4)ncnc3c2c1 | -18.1 |
| COC(=O)C(C)N(C#N)c1nc(C)cc(C)n1 (stereo not shown) | 8.78 |
| CN(CCOc1ccccc1)C(=O)c1ccc(Cl)c(S(=O)(=O)N2CCCCC2)c1 | -67.4 |
| O=C(COc1ccccc1Cl)NCCCNC(=O)c1cnccn1 | 5.28 |
| CC(C)C(=O)N/N=C/c1ccc(OCc2ccccc2)cc1 | 17.8 |
| CC(Sc1nnc(-c2cccnc2)o1)C(=O)NC1CCCCC1 (stereo not shown) | 14.9 |
| Cc1ccc(C(=O)N2CCN(c3ccc([N+](=O)[O-])c(NCc4ccco4)c3)CC2)cc1 | -50.5 |
| COC(=O)c1cccc(C(=O)N2CCC(CO)(CCc3ccccc3)CC2)c1 | -13.6 |
| CN(C)C(=O)N1CCCC(C(=O)NCc2cccs2)C1 (stereo not shown) | 1.62 |
| CCCCN(CC)CCCNC(=O)c1ccc(CS(=O)(=O)c2c(Cl)cccc2Cl)o1 | -55.4 |
| Cl.OC(COc1ccc(F)cc1)CN1CCN(c2ccccc2F)CC1 (stereo not shown) | -66.6 |
| CS(=O)(=O)c1ccc(-c2nnc(NC(=O)c3cccc(N4C(=O)CCC4=O)c3)o2)cc1 | 6.65 |
| O=C(c1cccs1)N1CCN(c2ccccc2)CC1 | -0.00412 |
